Only some compounds are listed: those with a hit (about 10% of all), similar ones and a draw of the others.
BAZ2B inh = inhibitors of human BAZ2B bromodomain | Q9UIF8 | AlphaScreen BAZ2B-H3K14Ac peptide displacement | Potency, µM (titrated, usually from 114 µM), most hits filed as inhibitors | 360,000 compounds, 4.4% hits; note: nearly all actives have a fitted effect of over 60% in size
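Complex of BAZ2B and biotin-H3K14Ac (50 nM apiece) forms over 30 min at RT, then faces library compounds up to 110 uM for another 30 min; AlphaScreen beads added, 20 min dark incubation, luminescence read.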
JMJD2A Tudor = blocks the human JMJD2A Tudor domain | O75164 | AlphaScreen JMJD2A-Tudor / H3K4me3 peptide binding | Potency, µM (highest dose often 114 µM), usual class: inhibitors | 390,000 compounds, 4.4% hits; note: nearly all actives have a fitted effect of over 50% in size
GLS inh = glutaminase GLS (human) inhibition; O94925; 410,000 compounds, 0.21% hits; Potency, µM (series often up to 45.5 µM), actives largely listed as inhibitors; GLS enzymatic activity, qHTS titration; AID 624170
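hKGA in 45 mM KH2PO4 pH 8.2, 0.02% Tween-20 with pin-transferred compounds; 1 mM L-glutamine (stock) plus glutamate oxidase/HRP/Amplex Red coupling added. Fluorescence read initially and after 30 min at RT.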
HP1b binding inh = HP1-beta chromodomain-methylated histone interaction inhibition. P83916. AlphaScreen HP1-beta / biotin-H3K9me3 peptide binding. Potency, µM (top dose mostly 114 µM), most hits filed as inhibitors. 390,000 compounds, 0.56% hits; note: nearly all actives have a fitted effect of over 70% in size
Target sequence (P83916 whole entry, looked up): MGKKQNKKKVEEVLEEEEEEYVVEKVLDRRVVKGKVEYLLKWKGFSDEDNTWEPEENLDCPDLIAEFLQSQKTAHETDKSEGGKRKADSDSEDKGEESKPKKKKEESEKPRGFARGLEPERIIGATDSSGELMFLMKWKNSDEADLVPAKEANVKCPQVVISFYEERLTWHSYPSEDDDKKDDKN
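HP1-beta protein (50 nM final) preincubated 30 min at room temperature with biotinylated H3(1-18)K9me3 peptide (50 nM) in PBS pH 7.4, 0.01% Tween-20, then compound added for 30 min. AlphaScreen streptavidin donor/nickel chelate acceptor beads (10 ug/mL final), 30 min dark, luminescence read.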
G9a inh = blocks human histone lysine methyltransferase G9a; Q96KQ7; G9a H3K9 monomethylation, AlphaScreen, 2 h; Potency, µM (doses to about 102 µM), hits mostly inhibitors; 350,000 compounds, 8.8% hits; AID 504332; note: nearly all actives have a fitted effect of over 75% in size
Target sequence (Q96KQ7 913-1193 limits assumed): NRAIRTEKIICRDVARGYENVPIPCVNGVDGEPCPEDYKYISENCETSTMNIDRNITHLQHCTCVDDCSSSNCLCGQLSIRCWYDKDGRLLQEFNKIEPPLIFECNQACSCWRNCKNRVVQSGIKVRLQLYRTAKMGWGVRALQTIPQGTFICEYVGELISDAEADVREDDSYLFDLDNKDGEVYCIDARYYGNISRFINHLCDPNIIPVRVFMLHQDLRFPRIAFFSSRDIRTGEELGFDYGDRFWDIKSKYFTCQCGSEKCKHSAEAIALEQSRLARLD
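Compounds were preincubated with 20 nM G9a for 15 min, after which biotinylated H3K9 peptide (500 nM) and SAM (20 uM) started a 2 h room-temperature reaction. Monomethylated product was quantified by antibody-based AlphaScreen chemiluminescence.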
Large screens that a line does not name were inactive. Calls come from the whole dose curve; as a rule, active = well fitted curve in the direction sought with a large enough effect; inconclusive = small, poorly fitted or top-dose-only effect, or another doubt; inactive = no such curve, though single readings can be large; an effect the other way counts as inactive or inconclusive.

COc1ccccc1-n1cnc2c(c1=O)c1nc3ccccc3nc1n2-c1ccc(C)c(C)c1	BAZ2B inh 56µM
O=[N+]([O-])c1cc(-c2nc(-c3ccccc3)no2)ccc1NCc1cccnc1	BAZ2B inh inconclusive
N#CCN(CC#N)C(=O)C1c2ccccc2Oc2ccccc21	JMJD2A Tudor 39.8µM (no result: G9a inh)
CCOC(=O)C(=CNNc1cccc(Cl)c1)C(=O)OCC	JMJD2A Tudor 79µM, GLS inh inconclusive, HP1b binding inh inconclusive, G9a inh 3.5µM
O=C(O)c1csc(N/N=C/c2ccc(Br)cc2)n1	BAZ2B inh 79.4µM, G9a inh 35.5µM
CCNC(=S)N/N=C/c1cc(C)n(-c2ccc(Cl)cc2)c1C	BAZ2B inh 28.2µM, JMJD2A Tudor 50.1µM, HP1b binding inh inconclusive, G9a inh inconclusive
COC(=O)c1nc(NC(=S)NC(=O)c2cccs2)sc1C	G9a inh 50µM
CCN(CC)C(=O)c1cccc(-c2csc(C(O)c3cccc(Cl)c3)n2)c1 (stereo unspecified)	none (no result: BAZ2B inh, JMJD2A Tudor, HP1b binding inh, G9a inh)
COc1ccc(NC(C)=O)cc1NC(C)C(=O)Nc1cccc2ccccc12 (stereo unspecified)	G9a inh 50µM
COc1ccc(OC)c(N(CCN2C(=O)c3ccccc3C2=O)C(=O)C2CCC(=O)C2C)c1 (stereo unspecified)	none (no result: BAZ2B inh, JMJD2A Tudor, HP1b binding inh, G9a inh)
COc1ccc(CC(=O)N[C@@H]2c3cc(OC)c(OC)cc3C[C@H]2O)cc1	none (no result: BAZ2B inh, G9a inh)
CNC(=S)NN=C(C)CCCC(C)=NNC(=S)NC	JMJD2A Tudor inconclusive (no result: BAZ2B inh, G9a inh)
COc1ccc(S(=O)(=O)N2CCN(CCCOc3ccc(F)cc3)CC2)cc1OC	none
N#Cc1c(NC(=O)COC(=O)C2CC3C=CC2C3)oc(-c2ccccc2)c1-c1ccccc1 (stereo unspecified)	BAZ2B inh inconclusive, G9a inh 7.1µM
CN1CCC(N(C)C(=O)/C(C#N)=C/c2ccc(OC(F)F)cc2)CC1	none
Cc1ccc(C)c(NC(=O)c2cnc3sc(N4CCOCC4)nn3c2=O)c1	none
O=C(CC1OC(=O)c2ccccc21)Nc1ccccc1N1CCOCC1 (stereo unspecified)	none
CCN(CC)CCCOc1ccc(C)cc1Br	BAZ2B inh 79µM, JMJD2A Tudor 14µM, HP1b binding inh inconclusive, G9a inh 20µM
N#Cc1c(NC(=S)NC(=O)c2ccccc2)sc2c1CCCCC2	HP1b binding inh inconclusive (no result: BAZ2B inh, GLS inh, G9a inh)
CC(=O)Nc1cccc(N=NN2CCCCC2)c1	G9a inh 22.4µM
O=C(O)CCCCCNc1nc(=S)[nH]c2ccccc12	BAZ2B inh inconclusive, JMJD2A Tudor 22µM, G9a inh inconclusive
COc1ccc(NC(=O)c2cc3c(=O)n4ccccc4nc3n2C)cc1OC	none
CN(C)Cc1ccccc1-c1nc(NC2CCNCC2)c2ccccc2n1	none (no result: BAZ2B inh, JMJD2A Tudor, GLS inh, HP1b binding inh)
COc1ccc(OC)c(C2CC(=O)c3c([nH]c(C(=O)OC4CCC(C)CC4)c3C)C2)c1 (stereo unspecified)	none
CCOC(=O)c1c(NC(=O)/C=C/c2ccc(OC)c(OC)c2)sc(C(C)=O)c1C	G9a inh inconclusive
c1cc2c3c(cccc3c1)NC1(CCCCCC1)N2	G9a inh 4.47µM
Fc1ccc(-n2cc(-c3ccccc3)c3c(NC4CCCCC4)ncnc32)cc1	BAZ2B inh inconclusive
O=C(CCc1ccccc1)N(Cc1cccnc1)c1nc2c(F)cc(F)cc2s1	none
COC(=O)c1nc(N)sc1-c1ccccc1	none
c1ccc(SCCN2CCc3ccccc3C2)cc1	JMJD2A Tudor 25µM, G9a inh 40µM
Nc1nc2ccccc2n1/N=C/c1cccnc1	none (no result: BAZ2B inh, G9a inh)
CCC(=Nc1ccc(N)cc1)C1=C(O)C(C(=O)OC)C(C)(C)CC1=O (stereo unspecified)	BAZ2B inh inconclusive, G9a inh 50µM
Cc1c(C(=O)Nc2ccc(F)cc2F)nnn1-c1ccccc1Br	none
Cc1cccc(Nc2nc(N)c([N+](=O)[O-])c(N3CCN(C)CC3)n2)c1	G9a inh inconclusive
OCCN1CCN(c2nc(NCc3ccco3)c3ccccc3n2)CC1	JMJD2A Tudor inconclusive
Cc1cc(F)ccc1C(O)c1ncc(-c2cccc3ccccc23)[nH]1 (stereo unspecified)	none (no result: BAZ2B inh, JMJD2A Tudor, HP1b binding inh, G9a inh)
COc1ccc(Cl)cc1NC(=O)CCc1c(C)nc2c(c1C)c(=O)n(C)c(=O)n2C	none
CCCCNCCOCCOc1ccc(Cl)cc1Br	BAZ2B inh 79µM, JMJD2A Tudor 4.5µM, G9a inh 7.9µM
CCC(C)(C)C1CCC(=NNC(=S)Nc2cccnc2)CC1 (stereo unspecified)	BAZ2B inh inconclusive, JMJD2A Tudor 44.7µM, G9a inh 7.94µM
COc1cc(CN2CCc3ccc(NC(=O)CCc4ccccc4OC)cc3C2)ccc1O	JMJD2A Tudor inconclusive, G9a inh 45µM
CC(=O)N1c2ccc(S(=O)(=O)NCC3CCC(C(=O)Nc4cc(C)ccc4C)CC3)cc2CC1C (stereo unspecified)	none
CCN(CC)c1ccc(-c2sc(Nc3ccccc3)n[n+]2-c2ccc(F)cc2)cc1	BAZ2B inh 28µM, JMJD2A Tudor 56µM, G9a inh 45µM
COc1ccc2[nH]c(=O)c(CN(c3ccccc3OC)S(=O)(=O)c3ccccc3)cc2c1	G9a inh 56µM
CCN(CC)CCN(C(=O)c1ccc2c(c1)OCCO2)c1nc2cc(C)cc(C)c2s1	BAZ2B inh inconclusive, JMJD2A Tudor inconclusive (no result: G9a inh)
CC(C)OC(=O)CC1C(=O)NCCN1C(=S)NC(=O)c1cccs1 (stereo unspecified)	G9a inh 45µM
N#Cc1c(Nc2ccccc2C(F)(F)F)s[nH]c1=O	G9a inh 14.1µM
CC(C)CN(CCCNC(=O)c1cc(=O)[nH]c2ccc(S(=O)(=O)N3CCCCCC3)cc12)CC(C)C	none
CC1=CSC2=NC(=O)/C(=C\c3cccn3-c3ccccc3)C(=N)N12	JMJD2A Tudor inconclusive
CC(C)(C)c1nnc(N/N=C/c2ccccc2O)n(N)c1=O	BAZ2B inh 20µM, JMJD2A Tudor 22µM
CC(=O)c1sc(NCCOc2ccc(C)cc2)nc1C	G9a inh 50.1µM
O=C(/C=C/c1ccccc1Cl)NC1CCCCC1	none
O=C(COC(=O)c1ccc([N+](=O)[O-])cc1Cl)NCc1ccco1	none
Cc1cccc(NC(=O)CSCC(=O)Nc2cc(Cl)ccc2N2CCN(C)CC2)c1	G9a inh 79µM
COc1ccc(N(CC(=O)Nc2ccccc2C(=O)O)S(=O)(=O)c2ccc(C)c([N+](=O)[O-])c2)cc1	BAZ2B inh inconclusive, G9a inh 40µM
CC(/C=N/NC(=O)c1cc(-c2ccncc2)nc2ccccc12)=C\c1ccco1	JMJD2A Tudor inconclusive, HP1b binding inh inconclusive, G9a inh inconclusive
COc1ccc(OCC(O)CN2CCN(c3ccc(OC)cc3)CC2)cc1 (stereo unspecified)	JMJD2A Tudor inconclusive, G9a inh 31.6µM
O=C(COc1ccc(Cl)cc1Br)NC1CC1	none
